PKA-R2B act – PKA-R2B complex activation | P22694+P31323 | PKA-R2B holoenzyme dissociation, Cy5-IP20 fluorescence polarization; R2B truncated from residue 108, S112A mutant; 0% DMSO only, 100% 113 µM cGMP | activation, % at 11.4 µM | hit rate 0.079% among 340,000;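 active = activation above a cutoff set at the mean over all compounds plus 3 SD, cut at about 18% in these data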;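 note: higher means more holoenzyme dissociation and a rise in polarization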
Target sequence (P31323 whole entry, looked up, other chains not shown, the tested form may be a part): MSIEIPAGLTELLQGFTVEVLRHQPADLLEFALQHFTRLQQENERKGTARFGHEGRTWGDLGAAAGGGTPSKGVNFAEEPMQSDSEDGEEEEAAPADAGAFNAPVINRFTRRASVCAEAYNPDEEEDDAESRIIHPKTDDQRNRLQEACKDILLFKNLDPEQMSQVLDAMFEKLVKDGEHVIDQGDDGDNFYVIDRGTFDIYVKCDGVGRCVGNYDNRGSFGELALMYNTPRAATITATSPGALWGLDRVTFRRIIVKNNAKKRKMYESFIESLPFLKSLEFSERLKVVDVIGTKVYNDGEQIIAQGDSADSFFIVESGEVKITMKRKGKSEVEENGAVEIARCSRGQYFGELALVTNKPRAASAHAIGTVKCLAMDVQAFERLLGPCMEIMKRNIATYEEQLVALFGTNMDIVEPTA
MsrA inhibitor – inhibitors of bovine MsrA | purified bovine MsrA, absorbance read-out | inhibition, % at 15.5 µM | hit rate 0.75% among 360,000 | AID 651718;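 note: 0% = vehicle wells with enzyme and 100% = reference inhibitor wells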
PKA-R1A act – activates the PKA-R1A holoenzyme complex; P00514+P68181; PKA-R1A dissociation, Cy5-IP20 fluorescence polarization; scaled: DMSO 0%, 113 µM cGMP 100%; activation, % at 11.4 µM; hit rate 0.083% among 340,000; AID 504707;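 active = percent activation above the mean of all tested compounds plus 3 SD, cut at about 19% in these data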;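 note: higher means more PKAc released from R1A so a rise in polarization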
bovine MsrA act – activates bovine MsrA enzyme. hit rate 0.3% among 360,000. AID 602163. purified bovine MsrA, absorbance read-out. activation, % at 10.6 µM; in the data active = activation above about 7.5%;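 note: 0% = vehicle and 100% = reference activator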
Mot1-301 SUMO – inhibitors of SUMOylation pathway: yeast Mot1-301 growth rescue; S. cerevisiae Mot1-301 growth rescue, ATP luminescence, 38.5C; percent above DMSO median, 100 means doubled; growth rescue, % at 18.8 µM; hit rate 1% among 320,000;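 active = every valid replicate shows activation above 250% relative to neutral control wells; inactive = the rest, any valid replicate at or below 250%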;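 note: OY570 slx delta 5 strain wells were the positive control but not used for scaling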
MsrA conf – confirmation of bovine MsrA inhibitors | hit rate 41% among 2,300 | shares compounds with MsrA inhibitor | AID 651822 | purified bovine MsrA, absorbance read-out | inhibition, % at 15.5 µM;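 note: coupled to thioredoxin reductase with NADPH and selenocystamine and DMSO as substrate; 0% = vehicle only and 100% = full effect of reference inhibitor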
The depositor's hits bear a star; / = no result shown. A selection: hits, their analogues and other compounds. The true share with any hit is near 2%. Cut-off read from the data, not from the text of the source, unless noted: active = inhibition above about 4.5%; inactive = the rest.

SMILES	PKA-R2B act	MsrA inhibitor	PKA-R1A act	bovine MsrA act	Mot1-301 SUMO	MsrA conf
Cc1ccc2nc(-c3ccc(NC(=O)CN4C(=O)NC(C)(c5ccc(OC(F)F)cc5)C4=O)cc3)sc2c1 (stereo not given)	4.4	4.7*	-9.0	-5.7	5.7	3.3
COCCn1c(=NC(=O)c2cc(Cl)sc2Cl)sc2cc(S(N)(=O)=O)ccc21	-14.1	0.3	-12.8	-5.6	-1.9	/
O=C(O)CSc1cc(NS(=O)(=O)c2cccc([N+](=O)[O-])c2)c2ccccc2c1O	-0.7	20.3*	-2.5	3.0	/	-1.0
CN=c1sc2c(n1C)C(=O)c1ccccc1C2=O	-9.3	9.7*	10.1	5.6	/	7.0*
O=C(O)CCC(=O)Nc1ccc(/C=C/C(=O)C2CC2)cc1	2.4	7.3*	0.9	-6.0	-8.0	2.6
Cc1ccc(/C=C(\C#N)C(=O)NC(C)C)o1	0.8	6.1*	-7.8	-17.2	-7.9	5.0*
CCn1cc(/C=C(\NC(=O)c2ccccc2OC)C(=O)NCCN2CCOCC2)c2ccccc21	4.1	4.7*	-0.5	-6.6	/	3.4
COc1ccc(/C=C/C(=O)c2ccncc2)c2ccccc12	-0.6	8.3*	0.8	0.5	-35.5	-0.6
C[C@@H]1CN([C@H](C)CO)C(=O)c2c(c3ccccc3n2C)-c2ccccc2CO[C@@H]1CN(C)C(=O)CCN(C)C	/	0.5	/	/	/	/
CC(=O)c1cnc2sccn2c1=O	12.3	6.2*	0.8	-1.9	0.9	2.0
O=C(C(=O)N1CCC(CNS(=O)(=O)c2ccccc2)CC1)c1cc2ccccc2o1	/	2.1	/	/	/	/
O=C(c1ccc2c(=O)n(Cc3ccccc3)c(=S)[nH]c2c1)N1CCOCC1	1.4	0.7	7.4	-2.9	-2.1	/
C=CCN(CC=C)C(=S)NC(=O)/C=C/c1ccc(OC)cc1	-13.0	4.8*	0.8	-8.6	43.3	1.8
N#C/C(=C/c1cccnc1)c1ccccc1	-9.0	6.5*	0.2	-2.8	119.0	2.9
CC(c1nccs1)N(C)c1nc2nonc2nc1NC1CC1 (stereo not given)	4.9	4.2	-7.3	-1.9	-2.8	/
CC(C)[C@H](NC(=O)[C@@H](N)Cc1ccccc1)C(=O)N1CCC2CCN(Cc3ccccc3)CC21 (stereo not given in full)	/	1.0	/	/	/	/
Cn1cc(/C=C(\NC(=O)c2ccccc2)C(=O)NCCN2CCOCC2)c2ccccc21	0.5	4.5	-0.4	-14.9	322.5	/
Cc1cc(C)cc([C@H]2C[C@]34CN(C(=O)OC(C)(C)C)S(=O)(=O)[C@H]3C[C@H]2O4)c1	/	0.0	/	/	/	/
O=C(NC1CSCC1OC(=O)c1ccccc1)c1ccccc1 (stereo not given)	2.3	-0.9	-11.0	-2.6	82.5	/
c1csc(C2CCCN2c2nc3nonc3nc2NC2CC2)n1 (stereo not given)	1.6	5.7*	1.6	-4.5	-21.4	1.5
CC1=NC2=CC=CC3=NC(C(Cl)(Cl)Cl)=NC(=N1)N23	/	0.6	/	/	/	/
Cc1cc(N2CCN(Cc3ccccc3)CC2)n2nc(C)c(-c3ccccc3)c2n1	-3.4	-0.4	-6.5	-3.1	148.3	/
CCCNC(=S)N(Cc1ccccc1)Cc1nc2ccccc2c(=O)[nH]1	2.2	47.0*	1.9	-7.1	-9.5	-0.7
N#CC(/C(=N/S(=O)(=O)c1cccs1)c1ccccc1)c1nc2ccccc2[nH]1 (stereo not given)	0.9	5.0*	-7.2	-2.6	-22.9	5.8*
COc1ccc(C2=NS(=O)(=O)N(C)C(C(=O)N3CCCCC3C)=C2)cc1 (stereo not given)	-4.7	5.9*	-6.6	-5.8	-6.5	2.9
SMILES	PKA-R2B act	MsrA inhibitor	PKA-R1A act	bovine MsrA act	Mot1-301 SUMO	MsrA conf
COc1cc(-c2c(C(=O)c3ccccc3)[nH]c(N)c2C(=O)NCCc2c[nH]c3ccccc23)ccc1F	/	0.7	/	/	/	/
COc1ccc(/C=C/C(=O)NC(=S)Nc2ccc(S(=O)(=O)Nc3cc(C)on3)cc2)cc1	-10.3	5.0*	-12.5	-5.7	-9.2	5.7*
CCOc1cc(/C=N/Nc2ncnc(Cl)c2N)ccc1O	-7.6	4.9*	-12.1	-7.0	-3.6	6.0*
Cc1[nH]c2ccccc2c1/C=N/NC(=O)c1ccccc1	0.7	6.2*	8.2	-2.1	-6.8	4.5
N#C/C(=N\Nc1ccc(S(=O)(=O)N2CCCCCC2)cc1)C(N)=S	-5.0	2.0	3.6	-6.6	22.3	/
CC(C(=O)NC1=NCCS1)N1C(=O)C2CC=CCC2C1=O (stereo not given)	-1.6	-0.6	13.8	0.7	-24.2	/
COc1ccc(/C=C\C(=O)c2c(O)ccc3c(C)cc(=O)oc23)cc1	0.7	5.3*	-10.7	-9.3	-18.1	4.5
C[C@@H]1CCCCO[C@H](CN(C)C(=O)CCC(F)(F)F)[C@H](C)CN([C@@H](C)CO)C(=O)c2cc(NS(=O)(=O)c3ccc(Cl)cc3)ccc2O1	/	2.8	/	/	/	/
NC(=O)c1ncn([C@@H]2O[C@H](C(=O)Nc3ccc(Oc4ccccc4)nc3)[C@@H](O)[C@H]2O)n1	/	0.6	/	/	/	/
Cc1cc(C)nc(Nc2ncc(O)n2-c2ccc(Br)cc2)n1	10.6	8.1*	-5.8	-5.3	-5.7	0.5
O=C(NCc1ccccc1Cl)c1ccc2nc([C@H]3C[C@H](O)[C@@H](CO)O3)[nH]c2c1	/	/	/	-3.1	/	/
CCN(CC)C(=O)Cn1c(=O)n(CCCCCC(=O)Nc2ccccc2)c(=O)c2sccc21	1.0	0.4	-1.5	3.3	3.0	/
CS(=O)(=O)Nc1ccc(C2=NN(C(=O)c3ccccc3)C(c3cccs3)C2)cc1 (stereo not given)	-0.5	4.8*	-3.2	-11.2	0.1	1.5
CN1CCCCC(NC(=O)CCl)C1=O (stereo not given)	/	0.2	/	/	/	/
Cc1ccc2nc(CN(C)C(=O)[C@H]3O[C@@H](n4cnc(C(N)=O)n4)[C@H](O)[C@@H]3O)[nH]c2c1	/	-0.4	/	/	/	/
COc1cccc2cc(C(=O)C3=C(O)C(=O)N(CCN(C)C)C3c3ccc(F)cc3)oc12 (stereo not given)	-6.5	2.1	3.3	-2.6	-16.6	/
CCOC(=O)C(C)Sc1nnc(NC(=O)c2ccc3c(c2)OCO3)s1 (stereo not given)	-4.4	5.1*	0.2	-5.1	9.6	1.6
O=S(=O)(c1cccs1)N1CCCc2nc(-c3ccccc3)ccc21	/	0.9	/	/	/	/
CCOc1ccc(C(=O)N/N=C/c2ccc(SC)cc2)cc1	-17.5	0.7	-3.8	-3.6	28.9	/
Cc1[nH]c2ccccc2c1/C=N/NC(N)=S	-14.1	5.8*	6.5	-3.5	4.8	4.7*

Compound activity from PubChem.
